# Measured values reported in PubChem BioAssay (NCATS).
# Results filed as inconclusive are left out. The source made the active and inactive calls. The call rests on the fitted dose curve; in most records, active means well fitted cell-killing curve with a large enough effect; inconclusive means small, poorly fitted or top-dose-only effect; inactive means no such curve, though single readings can be large or run the other way. Where a SMILES comes first, the peptide text is derived from it. [ ]: non-standard residue; d: D form. pGlu = O=C1CC[C@@H](C(=O)O)N1
# Assay: qHTS of pediatric cancer cell lines to identify multiple opportunities for drug repurposing: Primary screen for Saos-2 cells (AID 1347097); further: nearly all actives have a fitted effect of over 40% in size
# Conditions: Saos-2 viability, CellTiter-Glo ATP luminescence, 48 h; series mostly up to 46 µM; activity change, negative = cytotoxic: at the top concentration
# From the text: Drug repurposing or repositioning has been offered as a strategy for drug development in oncology programs. This approach has special potential for childhood cancers and other rare or orphan diseases, where the expected return on new drug development has been a disincentive to pharmaceuticals. […] In this project we exploit the poly-pharmacology of drugs to discover new indications via phenotypic screening of a panel of 19 well-characterized cell lines derived from solid tumors seen in children and adolescents. The goal is to identify approved drugs with previously unrecognized anticancer properties that has the potential to reveal new mechanisms and biological processes involved in carcinogenesis or drug resistance. We employed a titration-based paradigm (quantitative high-throughput screening or qHTS), where all compounds were tested at multiple concentrations for their effect on cell viability. Concentration-response curves (CRCs) were derived directly from the primary screen, and both potency and efficacy values were used to identify compounds with robust bioactivity profiles. We screened the NIH Chemical Genomics Center (NCGC) Pharmaceutical Collection (NPC) and Mechanism Interrogation Plate (MIPE) small molecule collections of approved and investigational compounds against these cell lines; and measured metabolically active cells after 48 hours of compound treatment as a proxy for cell viability. […] Assay Submitter: Nathalia J. Martinez, National Center for Advancing Translational Sciences, National Institutes of Health, Rockville, MD, USA; email: natalia.martinez@nih.gov Shen, M et al. Quantitative high-throughput phenotypic screening of pediatric cancer cell lines identifies multiple opportunities for drug repurposing. Oncotarget 2017 Dec 19;9(4):4758-4772. PMID 29435139.
# The cells were obtained from University of North Carolina (UNC), Pediatric Preclinical Testing Program (PPT), and Coriell Institute (CI). qHTS cell viability assay: Cells were assayed in growth media at a density of 500-1,000 cells/well. Five microliters of cells were dispensed into 1,536-well, white, solid-bottom, TC-treated plates (Greiner Bio One) using a multidrop dispenser and incubated at 37 degrees C, 5% CO2, under a humidified atmosphere for 5 hours. Twenty-three nanoliters of compounds and controls (neutral control DMSO or positive control bortezomib at final concentration of 2.3 µM) were subsequently transferred by Kalypsys pintool. For primary screens, the MIPE collection was tested at 11-point dilutions (final concentrations range from 0.78 nM to 46 µM) and the NPC collection at 8-point dilutions (final concentrations range from 0.59 nM to 46 µM). Compounds tested in follow-up screens were assayed at 11-point dilutions. Cells were incubated for 48 hours, followed by addition of 3 µL of CellTiter-Glo (Promega). After a 15 min incubation at room temperature, samples were analyzed for luminescence intensity using a ViewLux High-throughput CCD imager equipped with clear filters.
# On the % scale 0 is the no-effect control and ±100 the full control effect; potency means the concentration at half of the fitted maximal effect.
SMILES,"activity change, negative = cytotoxic",Potency
COc1cc2nc(Cl)nc(N)c2cc1OC,3.34% (inactive),–
Cc1ncc(CO)c(CO)c1O,-3.98% (inactive),–
COc1ccc2c(c1)CCCC2=O,22.6% (inactive),–
CCN(CC)CCOc1ccc(/C(=C(\Cl)c2ccccc2)c2ccccc2)cc1,–,26.6 µM (active)
CNC(=O)c1c(I)c(NC(C)=O)c(I)c(C(=O)O)c1I,30.1% (inactive),–
OC(CCCN1CCCCC1)(c1ccccc1)c1ccccc1,-13.9% (inactive),–
O=C(c1cc(O)c(O)c(O)c1)c1ccc(O)c(O)c1O,–,26.6 µM (active)
COC(=O)/C=C(/C)N,22% (inactive),–
CO/N=C(/C(=O)N[C@@H]1C(=O)N2C(C(=O)OCOC(=O)C(C)(C)C)=C(C)CS[C@H]12)c1csc(N)n1,18.6% (inactive),–
Cc1nc2n(c(=O)c1CCN1CCC(C(=O)c3ccc(F)cc3)CC1)CCS2,10.8% (inactive),–
CCOC(=O)[C@H](CCc1ccccc1)N[C@@H](C)C(=O)N(CC(=O)O)C1Cc2ccccc2C1,-3.84% (inactive),–
OCc1cccnc1,-14.6% (inactive),–
Cn1c(=O)c2c(ncn2CC(=O)O)n(C)c1=O,-12% (inactive),–
CN(C)C(=O)CNC(=O)Cc1ccccc1,-25.2% (inactive),–
CC(=O)Nc1c(I)c(NC(C)=O)c(I)c(C(=O)O)c1I,5.8% (inactive),–
C[N+](C)(CCOc1ccccc1)Cc1cccs1,8.57% (inactive),–
CCN(CC)CC(=O)Oc1ccc(NC(C)=O)cc1,19.8% (inactive),–
O=C(O)c1ccccc1Nc1cc(Cl)ccc1C(=O)O,–,9.2 µM (active)
Cc1ccc(Cl)c(OCC(O)CNC(C)(C)C)c1 (stereo not given),-6.15% (inactive),–
COc1cc(C(=O)OC(COCCC(C)C)CN2CCOCC2)cc(OC)c1OC (stereo not given),4.88% (inactive),–

SMILES,"activity change, negative = cytotoxic",Potency
CC(C(=O)O)c1ccc(/C=C2\CCCCC2=O)cc1 (stereo not given),15.2% (inactive),–
C[C@H]1C[C@H]2[C@@H]3CCC4=CC(=O)C=C[C@]4(C)[C@H]3C(=O)C[C@]2(C)[C@@]1(O)C(=O)CO,31.3% (inactive),–
CC(C)(C)C(O)/C=C/c1ccc2c(c1)OCO2 (stereo not given),2.75% (inactive),–
Cn1cc(S(C)=O)c(=O)c2ccc(F)cc21 (stereo not given),-9.82% (inactive),–
C#CC(C)(CC)OC(=O)c1ccccc1C(=O)O (stereo not given),13.7% (inactive),–
O=C(O)Cc1ccc(OCCNC[C@H](O)c2ccccc2)cc1,-23.1% (inactive),–
O=C(C1CCCCC1)N1CC(=O)N2CCCc3ccccc3C2C1 (stereo not given),-23.7% (inactive),–
Cc1ccc(CCn2c3c(c4cc(Cl)ccc42)CN(C)CC3)cn1,-5.76% (inactive),–
Fc1ccc(C(c2ccc(F)cc2)N2CCNCC2)cc1,9.88% (inactive),–
Cc1ccc(C(C)OC(=O)C2(C)CCC(C(=O)O)C2(C)C)cc1 (stereo not given),-10.1% (inactive),–
COC(=O)c1cc(S(N)(=O)=O)ccc1OC,7.12% (inactive),–
CCCOc1ccc2c(c1)CC[C@@H]1[C@@H]2CC[C@]2(C)C(OC)CC[C@@H]12 (stereo not given in full),-4.34% (inactive),–
CCNC(=O)[C@@H]1CCCN1C(=O)[C@H](CCCN=C(N)N)NC(=O)[C@H](CC(C)C)NC(=O)CNC(=O)[C@H](Cc1ccc(O)cc1)NC(=O)[C@H](CO)NC(=O)[C@H](Cc1c[nH]c2ccccc12)NC(=O)[C@H](Cc1cnc[nH]1)NC(=O)[C@@H]1CCC(=O)N1 ([pGlu]HWSYGLRP-NHEt),2.47% (inactive),–
CCCC(CCC)(C(=O)OCC)C(=O)OCC,12.4% (inactive),–
CC(=O)N[C@@H](CO)C(=O)N[C@@H](CC(=O)O)C(=O)N[C@@H](CCCCN)C(=O)N1CCC[C@H]1C(=O)O (Ac-SDKP-OH),-1.59% (inactive),–
CN1Cc2cc(C(=O)N3CCC(C4CCNCC4)CC3)ccc2NC(CC(=O)O)C1=O (stereo not given),-2.8% (inactive),–
O=C(O)[C@H](O)[C@@H](O)[C@H](O[C@@H]1O[C@H](CO)[C@H](O)[C@H](O)[C@H]1O)[C@H](O)CO,-22.7% (inactive),–
COC(=O)C1=C(C)NC(C)=C(C(=O)OCCc2ccc(N3CCN(C(c4ccccc4)c4ccccc4)CC3)cc2)C1c1cccc([N+](=O)[O-])c1 (stereo not given),2.52% (inactive),–
CCCCCCCCCCCCCCCC[N+](C)(C)Cc1ccccc1,–,23.7 µM (active)
COc1cc(OC)nc(O[C@H](C(=O)O)C(OC)(c2ccccc2)c2ccccc2)n1,-24.5% (inactive),–
